Hits are enriched below; roughly 4.6% of the tested compounds scored in any of these assays.
Mdm2-MdmX inh – inhibitors of human Mdm2-MdmX association, primary screen, cell-based, luminescence, split luciferase, SaOS-2, uHTS | AID 485346, 2010 | actives 3% (n = 330,000) | Protein Mdm4 (Homo sapiens) + E3 ubiquitin-protein ligase Mdm2 (Homo sapiens), … | inhibition, % at 8 µM | SaOS-2 split-luciferase Mdm2/MdmX complementation;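 active = inhibition of at least 50% at 8 µM in the primary screen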
Target sequence (O15151 whole entry, looked up): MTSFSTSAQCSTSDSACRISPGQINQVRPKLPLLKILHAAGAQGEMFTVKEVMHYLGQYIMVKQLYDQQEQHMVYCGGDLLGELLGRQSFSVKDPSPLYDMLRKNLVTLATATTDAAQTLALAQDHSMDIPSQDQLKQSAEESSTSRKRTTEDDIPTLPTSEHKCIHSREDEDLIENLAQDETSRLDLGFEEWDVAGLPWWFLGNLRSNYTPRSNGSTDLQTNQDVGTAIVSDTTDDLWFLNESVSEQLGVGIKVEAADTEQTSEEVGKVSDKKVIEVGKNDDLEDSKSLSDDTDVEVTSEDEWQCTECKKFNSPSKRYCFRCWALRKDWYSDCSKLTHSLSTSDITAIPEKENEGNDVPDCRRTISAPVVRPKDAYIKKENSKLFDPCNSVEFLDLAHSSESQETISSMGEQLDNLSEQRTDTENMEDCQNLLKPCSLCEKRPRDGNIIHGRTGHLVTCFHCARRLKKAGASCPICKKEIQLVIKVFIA
Target sequence (Q00987 whole entry, looked up): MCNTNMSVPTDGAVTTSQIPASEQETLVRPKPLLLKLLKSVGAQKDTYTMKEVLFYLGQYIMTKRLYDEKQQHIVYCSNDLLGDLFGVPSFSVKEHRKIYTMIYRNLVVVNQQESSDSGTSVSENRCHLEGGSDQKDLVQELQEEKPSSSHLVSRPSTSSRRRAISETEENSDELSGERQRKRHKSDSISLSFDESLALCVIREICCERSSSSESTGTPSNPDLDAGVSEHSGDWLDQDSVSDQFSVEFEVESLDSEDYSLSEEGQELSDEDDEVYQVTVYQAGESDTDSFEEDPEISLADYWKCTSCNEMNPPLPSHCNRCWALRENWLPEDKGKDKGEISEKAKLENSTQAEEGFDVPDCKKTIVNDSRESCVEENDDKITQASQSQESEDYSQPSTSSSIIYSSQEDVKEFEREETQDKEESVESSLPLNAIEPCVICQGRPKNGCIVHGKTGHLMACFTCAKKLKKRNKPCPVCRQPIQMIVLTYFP
CF NFkB block – inhibitors of PAF-induced NF-kB signaling, primary screen, cell-based, GFP fluorescence, uHTS; actives 0.86% (n = 360,000); KKLEB NF-kB-GFP reporter, GFP fluorescence overnight; inhibition, % at 5 µM; AID 588850, 2011;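 active = at least 50% inhibition at 5 µM, scaled per plate between neutral and stimulator controls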;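 also: PAF is a Pseudomonas aeruginosa culture filtrate used as stimulus; plate controls were PAF-stimulated DMSO wells for no effect and unstimulated DMSO wells for full effect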
HIF-2a block – HIF-2a reporter inhibitors, primary screen, luminescence, 786-0 RCC cells. 786-0 RCC cells HIF-2a reporter, luciferase luminescence, overnight. inhibition, % at 18.8 µM. actives 0.72% (n = 360,000);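 active = inhibition of the luminescence signal of 40% or more relative to plate controls, in a single-dose primary screen at 18.75 µM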
Peg3 prom inh-1 – Peg3 promoter-driven luciferase inhibitors, primary screen, cell-based, HeLa, luciferase luminescence; HeLa PEG-Prom luciferase reporter, overnight; inhibition, % at 20 µM; actives 1.7% (n = 360,000);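 active = inhibition of at least 50% at 20 µM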
KKLEB tox – cytotoxicity in KKLEB CF airway cells, primary screen, cytotoxicity control for CF NF-kB inhibitor project, cell-based, uHTS, fluorescence assay plates. KKLEB CF airway cells viability, ATPlite luminescence, overnight; stronger effect = lower value; cells stimulated with P. aeruginosa culture filtrate. activity change (cytotoxicity), % at 5 µM. actives 0.36% (n = 360,000). AID 602141, 2011;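 active = corrected activity change at or below -50% at 5 µM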
ABHD5-PLIN5 inh – ABHD5-PLIN5 interaction inhibitors, primary screen, cell lysate, split luciferase complementation, luminescence | actives 0.78% (n = 360,000) | Split G. princeps luciferase complementation, 4 h | AID 602281, 2012 | inhibition, % at 4 µM;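 active = inhibition above the mean inhibition across every tested compound plus 3 SD, cut at about 22% in these data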;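 also: 0% = DMSO only wells and the 100% control is not disclosed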
Peg3 prom inh-2 – Peg3 promoter reporter inhibitors, retest, confirmation, cell-based, HeLa, luciferase reporter, single concentration | HeLa PEG-Prom luciferase reporter, luminescence, overnight | shares compounds with Peg3 prom inh-1 | actives 84% (n = 1,300) | inhibition, % at 20 µM | AID 602417, 2012;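 active = at 20 µM dose, 40% or more inhibition averaged across four replicates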
Starred values were filed as active, the others as inactive; / = not tested or not shown; ! = not active in a repeat.

SMILES | Mdm2-MdmX inh | CF NFkB block | HIF-2a block | Peg3 prom inh-1 | KKLEB tox | ABHD5-PLIN5 inh | Peg3 prom inh-2
CN(C)c1ccc(N=Nc2ccc(C(=O)O)cc2)cc1 | -69.4 | 2.9 | 53.8* | 64.8* | 2.0 | -7.2 | 35.0
COc1ccc(C(=O)NC(=O)Nc2cc(C)ccn2)cc1 | 34.3 | 6.6 | -24.4 | 72.4* | -54.9* | 4.1 | 38.0
COc1cc(-c2nc(C(=O)NC3CCCCC3)cc3c2[nH]c2ccccc23)cc(OC)c1OC | 47.6 | 30.9 | -1.5 | 18.9 | 2.4 | -15.6 | /
CCCc1cc2c(cc1N(C)S(=O)(=O)c1ccccc1)OCO2 | / | 3.0 | 19.9 | 23.0 | 1.1 | -1.9 | /
CN(C)CCNc1ccc(CO)c2oc3ccc(O)cc3c(=O)c12 | / | -87.7 | 41.1* | 96.9* | 4.0 | 5.7 | 90.4*
N#CCCN(Cc1ccccc1)C(CCc1ccccc1)C(=O)NC1CCCCC1 (stereo not drawn) | / | 16.1 | -0.8 | 7.5 | -18.1 | 13.8 | /
COC(=O)c1ccc(CSc2nnc(Nc3ccc(OC)cc3)s2)o1 | 28.8 | 1.9 | -15.4 | -26.6 | -5.2 | -3.6 | /
CN(C)CCNC(=O)c1sc2nc(-c3ccccc3)cc(C(F)(F)F)c2c1N | 38.3 | -8.1 | -5.2 | 61.0* | -2.2 | -2.1 | 70.4*
Cc1nc(N2CCN(S(=O)(=O)c3ccccc3C#N)CC2)c2c(-c3ccccc3)csc2n1 | 33.3 | 11.3 | 17.7 | 53.8* | -17.7 | 1.4 | 61.7*
CCN(CCO)c1ccc(N=Nc2cc(C)[nH]n2)cc1 | 26.2 | 0.6 | 55.2* | 72.3* | -13.9 | 10.8 | 55.8*
OCC1OC(n2cnc3c(N4CCCCC4)ncnc32)C(O)C1O (stereo not drawn) | / | -2.7 | 14.8 | 8.0 | 2.2 | 0.1 | /
COCCNc1nc(NCc2cccc(OC)c2OC)c2sccc2n1 | / | 5.3 | 9.9 | 11.6 | -10.0 | 4.9 | /
O=[N+]([O-])CC1(n2nc3ccccc3n2)CCCCC1 | 8.7 | 46.0 | 6.6 | 66.8* | -47.4 | -9.3 | -1.9
CC(=O)Nc1ccc(Cl)cc1C(=O)c1ccc[nH]1 | / | 22.5 | 5.1 | -2.9 | 3.7 | 3.6 | /
CN(CCOc1ccc(Cl)cc1)C(=O)c1cc(-c2ccco2)nc2ccccc12 | 42.9 | -10.2 | 1.9 | 64.4* | -8.9 | -0.3 | 79.1*
COC(=O)[C@H](NC(=O)c1cc([C@@H](NC(=O)OC(C)(C)C)C(C)C)sc1N)C(C)C | / | / | 14.4 | / | / | -11.8 | /
NC(=O)C1CCN(C2=C(Cl)C(=O)c3ccccc3C2=O)CC1 | 11.9 | 11.4 | 94.2* | 73.4* | 1.4 | -44.1 | 97.9*
COC1CCCN(Cc2cn(C)nc2-c2ccc(Oc3ccccc3)cc2)C1 (stereo not drawn) | 5.5 | -41.2 | 5.4 | 6.5 | -16.2 | 7.5 | /
CCN1C(=O)/C(=C\C(=O)c2cccs2)c2cc(Br)ccc21 | -4.2 | -6.6 | 22.7 | 24.1 | -1.7 | 6.4 | /
O=C(Nc1cccc2c(=O)[nH][nH]c(=O)c12)c1ccc([N+](=O)[O-])cc1 | / | -41.8 | -114.9 | -35.0 | 0.6 | -4.2 | /
CCC(=O)NC(c1cccs1)c1cc([N+](=O)[O-])c2cccnc2c1O (stereo not drawn) | 36.2 | 25.8 | 5.1 | 52.7* | -5.1 | -6.0 | 53.5*
C=C1CC(Cn2cc(Br)c(=O)[nH]c2=O)(c2ccc(-c3ccccc3)cc2)OC1=O (stereo not drawn) | / | 87.1* | 94.2* | 99.6* | -48.9 | 54.5* | 97.5*
COc1ccccc1OCCNC(=O)CN1C(=O)NC2(CCCC2)C1=O | 6.9 | 5.4 | 15.8 | 3.5 | 6.1 | 2.1 | /
O=C1[C@H](Cc2ccccc2)NCC=CC[C@H](c2ccco2)N1Cc1ccccc1 | / | 18.8 | 19.3 | 4.4 | -8.3 | 6.7 | /
COc1ccc(NC(=O)c2cc3c(Cl)nc4ccccc4c3s2)c(OC)c1 | 6.1 | -2.6 | 7.7 | 52.4* | -6.7 | 1.6 | 15.1
SMILES | Mdm2-MdmX inh | CF NFkB block | HIF-2a block | Peg3 prom inh-1 | KKLEB tox | ABHD5-PLIN5 inh | Peg3 prom inh-2
CCCCCCn1c(=O)n2n(c1=O)[C@@H]1CN(S(=O)(=O)c3ccc(C)cc3)C[C@]1(O)[C@@H](OC(=O)Nc1cccs1)C2 | / | 9.0 | 13.0 | 21.2 | 14.5 | -17.0 | /
COc1ccc(N(CCCN2C(=O)c3cccc4cccc(c34)C2=O)C(=O)c2cccs2)cc1 | 15.8 | -21.7 | 9.0 | 52.5* | -2.0 | -0.9 | 42.3*
CCCCCCCCNCCS(=O)(=O)NCc1ccc(OC)cc1 | / | -13.6 | -9.9 | 56.4* | -3.3 | -6.7 | 68.5*
c1ccc(-c2nc(-c3ccccn3)no2)cc1 | 39.5 | -3.5 | 32.8 | 75.9* | -17.0 | 0.7 | 46.4*
Cc1ccccc1/C=N/NC(=O)Cc1ccc(Cl)cc1 | 16.9 | -6.9 | -33.4 | -4.7 | -0.1 | 2.2 | /
FC(F)Oc1ccc(C2=Nn3c(nnc3-c3ccccc3Cl)SC2)cc1OCC1CC1 | -7.9 | 18.1 | 5.3 | 13.6 | -17.0 | 0.8 | /
CC(=O)Nc1ccc(S(=O)(=O)NCCC(=O)NCc2ccncc2)cc1 | -1.7 | -32.3 | 3.9 | -5.9 | 2.5 | -4.9 | /
Cc1ccccc1CNC(=O)C1CCCN(c2nnc(C)c3c(C)n(-c4ccccc4)nc23)C1 (stereo not drawn) | 33.3 | -6.9 | 24.7 | 62.9* | -6.4 | -0.5 | 81.4*
O=c1cc(-c2ccccc2)nc2c(Cl)cc(Cl)cn12 | / | 16.0 | -138.9 | -165.9 | -24.1 | -3.6 | /
O=C(c1ccoc1)N1CCN(c2cc(-c3ccccc3)nc3cc(-c4ccccc4)nn23)CC1 | / | 1.2 | -19.2 | 68.4* | 3.5 | 6.4 | 70.0*
COc1ccc(N2CCN(C(=O)COC(=O)c3cnccn3)CC2)cc1 | 25.2 | -8.4 | -2.6 | -1.3 | 18.3 | -17.0 | /
Cn1c(=O)c(Oc2cc(Cl)cc(Cl)c2)nc2ccccc21 | 33.0 | 10.2 | 13.2 | 68.0* | -9.5 | 6.0 | 35.9
CN(Cc1ccccc1)C(=O)c1[nH]cnc1C(=O)Nc1nccs1 | 14.3 | -14.9 | -9.5 | -9.6 | 10.0 | -5.8 | /
O=C(NC(=O)c1ccccc1)Nc1ccccn1 | 32.5 | 12.0 | 75.2* | 90.2* | -21.5 | 3.2 | 76.8*
COc1cccc(NC(=O)CN(C)C(=O)c2cccnc2Nc2cccc(C(F)(F)F)c2)c1 | 23.1 | -17.7 | 8.6 | 69.3* | -8.0 | -11.7 | 72.9*
O=C(CN1CCN(Cc2ccccc2Cl)CC1)N=Nc1c(O)[nH]c2ccccc12 | 25.6 | 25.3 | 29.0 | 54.3* | -16.9 | 1.7 | 48.0*
CN1CCN(C2Cc3ccccc3Sc3cc(C(F)(F)F)ccc32)CC1 (stereo not drawn) | 49.6 | / | / | / | / | / | /
O=C1/C(=N/n2cnnc2)c2ccccc2N1Cc1ccccc1 | 20.5 | / | / | / | / | / | /

Compound activity deposited in PubChem by several laboratories.
